Assay results as given in PubChem BioAssay (EPA / NIEHS).
The source made the active and inactive calls. How the source made its calls: active means hit-call score of the fitted dose curve at least 0.9, where 1 is the maximum; inactive means score below 0.9.

Key:
Details in all cases: mRNA level, 48 h; actives raise or lower the signal
Caspase-3 (Homo sapiens) = Caspase-3 (Homo sapiens) (UniProt P42574); assay: LTEA_HepaRG_CASP3: Life Technologies and Expression Analysis (LTEA) Assay for cysteine-aspartic acid protease (CASP3) using HepaRG (AID 2283477)
Sequence of Caspase-3 (Homo sapiens) (P42574 whole entry, looked up): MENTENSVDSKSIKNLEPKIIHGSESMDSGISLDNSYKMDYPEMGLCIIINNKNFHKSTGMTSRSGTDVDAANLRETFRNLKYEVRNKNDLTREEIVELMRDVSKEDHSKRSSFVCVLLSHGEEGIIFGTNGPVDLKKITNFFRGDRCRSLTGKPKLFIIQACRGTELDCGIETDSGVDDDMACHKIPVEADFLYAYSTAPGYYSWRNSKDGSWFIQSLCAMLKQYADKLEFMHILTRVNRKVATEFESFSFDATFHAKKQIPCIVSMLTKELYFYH
Procedure, shortened: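 In HepaRG liver cells dosed for 48 h at up to 100 uM (eight-point, duplicate), CASP3 expression changes are scored by qRT-PCR. Activity is fitted in both directions with 0.5% DMSO as baseline.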

[1] = read-out: Cytochrome P450 (CYP24A1), CYP24A1 (gene 1591); assay: LTEA_HepaRG_CYP24A1: Life Technologies and Expression Analysis (LTEA) Assay for Cytochrome P450 (CYP24A1) using HepaRG (AID 2283478)
Procedure, shortened: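 Human liver HepaRG cultures receive each chemical for 48 h across an eight-point half-log series topping at 100 uM in 0.5% DMSO. Induction or suppression of CYP24A1 mRNA is scored relative to vehicle after housekeeping-gene normalization.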

[2] = read-out: Cytochrome P450 (CYP1A2), CYP1A2 (gene 1544); assay: LTEA_HepaRG_CYP1A2: Life Technologies and Expression Analysis (LTEA) Assay for Cytochrome P450 (CYP1A2) using HepaRG (AID 2283479)
Procedure, shortened: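 Assesses CYP1A2 mRNA in human HepaRG liver cells after 48 h chemical exposure at up to 100 uM. Values come from qRT-PCR with bidirectional curve fitting relative to DMSO.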

[3] = read-out: cysteine-aspartic acid protease (CASP8), CASP8 (gene 841); assay: LTEA_HepaRG_CASP8: Life Technologies and Expression Analysis (LTEA) Assay for cysteine-aspartic acid protease (CASP8) using HepaRG (AID 2283480)
Procedure, shortened: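 CASP8 transcript measured by TaqMan qRT-PCR with ACTB/GAPDH/POLR2A normalization, after 48 h chemical exposure of HepaRG cells in serum-free induction medium. Eight concentrations, top 100 uM, half-log steps, 0.5% DMSO vehicle; fits in both directions versus DMSO.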

[4] = read-out: Cytochrome P450 (CYP2B6), CYP2B6 (gene 1555); assay: LTEA_HepaRG_CYP2B6: Life Technologies and Expression Analysis (LTEA) Assay for Cytochrome P450 (CYP2B6) using HepaRG (AID 2283481)
Procedure, shortened: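 Using 48 h treatment of HepaRG cells in serum-free induction medium, concentrations spanned half-log steps from 100 uM in 0.5% DMSO vehicle. CYP2B6 mRNA induction or loss is scored by qRT-PCR against DMSO.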

[5] = read-out: Cytochrome P450 2C19 (Homo sapiens) (UniProt P33261); assay: LTEA_HepaRG_CYP2C19: Life Technologies and Expression Analysis (LTEA) Assay for CYP2C19 using HepaRG (AID 2283482)
Procedure, shortened: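 Human HepaRG liver cells received test chemicals for 48 h (highest 100 uM, half-log dilutions in 0.5% DMSO). CYP2C19 mRNA induction or loss is read by multiplexed qRT-PCR and fitted in both directions versus vehicle.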

CYP2C8 (gene 1558) = assay: LTEA_HepaRG_CYP2C8: Life Technologies and Expression Analysis (LTEA) Assay for CYP2C8 using HepaRG (AID 2283483)
Procedure, shortened: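 CYP2C8 expression measured by TaqMan qRT-PCR and normalized to three housekeeping genes. HepaRG cultures were treated for 48 h with an eight-point half-log series topping at 100 uM, vehicle 0.5% DMSO, duplicates; fitted both directions against DMSO.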

CYP2C9 (gene 1559) = assay: LTEA_HepaRG_CYP2C9: Life Technologies and Expression Analysis (LTEA) Assay for CYP2C9 using HepaRG (AID 2283484)
Procedure, shortened: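 CYP2C9 transcript level, quantified by TaqMan qRT-PCR against three housekeeping genes, was fitted bidirectionally relative to 0.5% DMSO. HepaRG cultures were treated 48 h, in duplicate, at eight half-log concentrations topping at 100 uM.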

CYP2E1 (gene 1571) = assay: LTEA_HepaRG_CYP2E1: Life Technologies and Expression Analysis (LTEA) Assay for CYP2E1 using HepaRG (AID 2283485)
Procedure, shortened: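 Assay uses 48 h exposure of HepaRG hepatic cells, eight concentrations to 100 uM. Expression of CYP2E1 is quantified by TaqMan qRT-PCR with ACTB, GAPDH and POLR2A normalization; curves fitted in both directions relative to vehicle.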

CYP4A11 (gene 1579) = assay: LTEA_HepaRG_CYP4A11: Life Technologies and Expression Analysis (LTEA) Assay for CYP4A11 using HepaRG (AID 2283486)
Procedure, shortened: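 Readout is CYP4A11 mRNA induction or suppression (qRT-PCR, ACTB/GAPDH/POLR2A normalization) in human HepaRG cells after 48 h chemical treatment, concentrations to 100 uM in 0.5% DMSO, fitted bidirectionally against vehicle.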

[6] = read-out: Cytochrome P450 3A4 (Homo sapiens) (UniProt P08684); assay: LTEA_HepaRG_CYP3A4: Life Technologies and Expression Analysis (LTEA) Assay for CYP3A4 using HepaRG (AID 2283487)
Procedure, shortened: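 CYP3A4 transcript measured by TaqMan qRT-PCR and normalized to three housekeeping genes after 48 h chemical exposure of human HepaRG cells. Top concentration 100 uM, half-log steps, 0.5% DMSO vehicle; gain or loss fitted against DMSO baseline.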

[7] = read-out: DNA damage-inducible transcript 3 (DDIT3), DDIT3 (gene 1649); assay: LTEA_HepaRG_DDIT3: Life Technologies and Expression Analysis (LTEA) Assay for DNA damage-inducible transcript 3 (DDIT3) using HepaRG (AID 2283488)
Procedure, shortened: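 Eight-point concentration-response (100 uM highest, half-log dilutions) in HepaRG, 48 h, duplicate wells. Endpoint: qRT-PCR mRNA, normalized (ACTB, GAPDH, POLR2A), bidirectional fitting with DMSO as baseline.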

[8] = read-out: Pro-epidermal growth factor (Homo sapiens) (UniProt P01133); assay: LTEA_HepaRG_EGF: Life Technologies and Expression Analysis (LTEA) Assay for Epidermal growth factor (EGF) using HepaRG (AID 2283489)
Procedure, shortened: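 EGF expression changes in human HepaRG cells are scored by bidirectional fitting relative to 0.5% DMSO controls. Chemicals are tested at eight half-log concentrations up to 100 uM for 48 h in serum-free induction medium.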

[9] = read-out: Early growth response protein 1 (EGR1) transcription factor, EGR1 (gene 1958); assay: LTEA_HepaRG_EGR1: Life Technologies and Expression Analysis (LTEA) Assay for Early growth response protein 1 (EGR1) transcription factor using HepaRG (AID 2283490)
Procedure, shortened: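 EGR1 transcript levels quantified by qRT-PCR (Fluidigm arrays) against three housekeeping genes after 48 h chemical exposure of HepaRG cells. Eight-point half-log series topping at 100 uM, 0.5% DMSO vehicle, analyzed for gain or loss.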

[10] = read-out: Ezrin (EZR), EZR (gene 7430); assay: LTEA_HepaRG_EZR: Life Technologies and Expression Analysis (LTEA) Assay for Ezrin (EZR) using HepaRG (AID 2283491)
Procedure, shortened: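 HepaRG, 48 h chemical exposure, 8-pt half-log series from 100 uM, 0.5% DMSO vehicle, duplicates. Read-out: EZR mRNA by TaqMan qRT-PCR (Fluidigm array), housekeeping-normalized; bidirectional curve fit vs DMSO baseline.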

[11] = read-out: Cytochrome P450 3A7 (Homo sapiens) (UniProt P24462); assay: LTEA_HepaRG_CYP3A7: Life Technologies and Expression Analysis (LTEA) Assay for CYP3A7 using HepaRG (AID 2283492)
Procedure, shortened: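 Cells were thawed, plated, cultured 48 h, then treated for a further 48 h with chemicals (eight-point half-log series from 100 uM, 0.5% DMSO). RNA was isolated and CYP3A7 expression quantified by qRT-PCR normalised to ACTB, GAPDH and POLR2A.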

CYP3A5 (gene 1577) = assay: LTEA_HepaRG_CYP3A5: Life Technologies and Expression Analysis (LTEA) Assay for CYP3A5 using HepaRG (AID 2283493)
Procedure, shortened: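 Readout was CYP3A5 mRNA by qRT-PCR. HepaRG cultures were exposed for 48 h in serum-free induction medium to chemicals at up to 100 uM, and responses were fitted in both directions relative to DMSO vehicle.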

[12] = read-out: Fatty Acid-Binding Protein 1 (FABP1), FABP1 (gene 2168); assay: LTEA_HepaRG_FABP1: Life Technologies and Expression Analysis (LTEA) Assay for Fatty Acid-Binding Protein 1 (FABP1) using HepaRG (AID 2283494)
Procedure, shortened: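 FABP1 expression by TaqMan qRT-PCR, normalised to three housekeeping genes, in HepaRG cells after 48 h chemical treatment. Eight-point half-log series topping at 100 uM in 0.5% DMSO, duplicates; gain or loss fitted relative to vehicle.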

[13] = read-out: Cytochrome P450 4A22 (Homo sapiens) (UniProt Q5TCH4); assay: LTEA_HepaRG_CYP4A22: Life Technologies and Expression Analysis (LTEA) Assay for Cytochrome P450 4A22 (CYP4A22) using HepaRG (AID 2283495)
Procedure, shortened: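 Cryopreserved HepaRG cells, plated and cultured 48 h, then switched to serum-free induction medium and treated 48 h (duplicates, up to 100 uM, half-log steps, 0.5% DMSO). Expression change of CYP4A22 was fitted bidirectionally against vehicle.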

[14] = read-out: Cytochrome P450 7A1 (Homo sapiens) (UniProt P22680); assay: LTEA_HepaRG_CYP7A1: Life Technologies and Expression Analysis (LTEA) Assay for Cytochrome P450 7A1 (CYP7A1) using HepaRG (AID 2283496)
Procedure, shortened: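 Using 0.5% DMSO as vehicle and baseline, chemicals were tested in duplicate over an 8-point range from 100 uM on HepaRG cells for 48 h; qRT-PCR signals were normalised to ACTB, GAPDH and POLR2A.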

Measured: AC50

Sequence of Cytochrome P450 3A7 (Homo sapiens) (P24462 whole entry, looked up): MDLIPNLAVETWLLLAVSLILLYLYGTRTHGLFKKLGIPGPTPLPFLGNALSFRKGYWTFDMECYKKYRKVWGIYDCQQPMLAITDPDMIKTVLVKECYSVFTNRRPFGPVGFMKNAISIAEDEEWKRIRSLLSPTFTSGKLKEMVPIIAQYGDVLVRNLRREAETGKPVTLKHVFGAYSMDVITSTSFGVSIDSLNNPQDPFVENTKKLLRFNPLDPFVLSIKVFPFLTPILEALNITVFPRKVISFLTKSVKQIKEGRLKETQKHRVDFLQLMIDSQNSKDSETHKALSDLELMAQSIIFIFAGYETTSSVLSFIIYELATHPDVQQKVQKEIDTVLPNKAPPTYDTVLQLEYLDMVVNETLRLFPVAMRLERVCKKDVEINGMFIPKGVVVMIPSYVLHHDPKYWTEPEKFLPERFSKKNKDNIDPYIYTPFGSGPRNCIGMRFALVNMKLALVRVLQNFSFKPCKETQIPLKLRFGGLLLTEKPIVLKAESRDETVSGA
Sequence of Cytochrome P450 3A4 (Homo sapiens) (P08684 whole entry, looked up): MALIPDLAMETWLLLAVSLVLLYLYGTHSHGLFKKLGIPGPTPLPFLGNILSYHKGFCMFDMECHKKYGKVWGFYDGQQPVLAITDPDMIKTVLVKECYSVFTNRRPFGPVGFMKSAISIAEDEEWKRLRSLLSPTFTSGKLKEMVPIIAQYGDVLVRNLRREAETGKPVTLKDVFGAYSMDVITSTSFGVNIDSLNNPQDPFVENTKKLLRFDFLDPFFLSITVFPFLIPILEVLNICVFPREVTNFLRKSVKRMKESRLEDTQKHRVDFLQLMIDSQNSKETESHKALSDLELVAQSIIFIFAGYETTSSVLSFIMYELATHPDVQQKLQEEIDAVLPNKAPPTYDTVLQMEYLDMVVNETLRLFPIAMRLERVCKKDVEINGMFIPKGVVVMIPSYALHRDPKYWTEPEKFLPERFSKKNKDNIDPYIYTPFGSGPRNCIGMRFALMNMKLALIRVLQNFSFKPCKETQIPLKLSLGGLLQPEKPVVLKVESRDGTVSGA
Sequence of Cytochrome P450 2C19 (Homo sapiens) (P33261 whole entry, looked up): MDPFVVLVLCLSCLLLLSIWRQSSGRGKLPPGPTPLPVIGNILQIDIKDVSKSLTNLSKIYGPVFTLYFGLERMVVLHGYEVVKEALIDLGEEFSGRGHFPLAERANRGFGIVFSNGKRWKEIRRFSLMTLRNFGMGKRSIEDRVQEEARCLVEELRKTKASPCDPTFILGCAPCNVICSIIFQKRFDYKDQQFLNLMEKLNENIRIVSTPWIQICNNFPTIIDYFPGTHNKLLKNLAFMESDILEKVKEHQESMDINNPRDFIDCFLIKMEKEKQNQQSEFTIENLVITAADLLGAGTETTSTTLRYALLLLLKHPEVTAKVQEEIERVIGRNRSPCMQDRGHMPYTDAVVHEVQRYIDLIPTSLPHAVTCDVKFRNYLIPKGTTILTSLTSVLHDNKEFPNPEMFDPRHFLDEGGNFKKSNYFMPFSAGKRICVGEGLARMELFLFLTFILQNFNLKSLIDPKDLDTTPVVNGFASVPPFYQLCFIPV

CC(C)=CCCC(C)=CC=O
active: [4] 50 µM
inactive: all other assays above

Nc1ccc(Nc2ccccc2)cc1
active: [2] 4.54 µM | [4] 33.7 µM | CYP2E1 (gene 1571) 71.2 µM | [11] 62.7 µM | [12] 50 µM | [14] 50 µM
inactive: all other assays above

COC(=O)c1c(Cl)c(Cl)c(C(=O)OC)c(Cl)c1Cl
inactive: all assays above

CCCCC(CC)COC(=O)CCCCCCCCC(=O)OCC(CC)CCCC (centres undefined)
not listed: [13]
inactive: all other assays above

CC(C)c1cccc(C(C)C)c1N1C(=O)c2ccc(O)cc2C1=O
inactive: Caspase-3 (Homo sapiens) | [1] | [2] | [3] | CYP2C8 (gene 1558) | CYP2C9 (gene 1559) | [8] | [10] | CYP3A5 (gene 1577)
active: [4] 88.6 µM | [5] 91.5 µM | CYP2E1 (gene 1571) 89.7 µM | CYP4A11 (gene 1579) 72 µM | [6] 11.6 µM | [7] 74.9 µM | [9] 86.2 µM | [11] 87.9 µM | [12] 77.7 µM | [13] 72 µM | [14] 93.3 µM

CCCN(C1CCN(C(=O)C2CCNCC2)CC1)[C@@H]1CCc2ccc(OC)cc2C1
active: [2] 84.3 µM | [4] 87.9 µM | [5] 86.3 µM | CYP2C8 (gene 1558) 86.5 µM | CYP2C9 (gene 1559) 80.3 µM | CYP2E1 (gene 1571) 67.4 µM | CYP4A11 (gene 1579) 90.7 µM | [6] 86.7 µM | [7] 50 µM | [11] 86.4 µM | CYP3A5 (gene 1577) 80.3 µM | [12] 83.5 µM | [13] 88.2 µM | [14] 77.3 µM
inactive: Caspase-3 (Homo sapiens) | [1] | [3] | [8] | [9] | [10]
